# Results from the supplement of paper PMC11417369.
# Over roughly 25,000 sequences, “ln(normalized median fluorescence intensity)” has its median near 9.3; the highest 2% begin near 10. For the sample, the highest values were picked, then their nearest neighbours and some sequences at random.
# System: PF3D7_0420300 AP2 domain 1 (GST-tagged)
# Assay: gcPBM binding intensity (ln(normalized median fluorescence intensity)); higher = stronger DNA binding
# In short: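 GST-tagged P. falciparum DNA-binding domains, expressed in E. coli (about 25 μg on average), were applied for 1 h to an Agilent 4 × 180k array of primer-extended double-stranded 36-bp intergenic genomic probes plus negative controls. The binding buffer was 1× PBS with 1% milk, 0.2 mg/ml BSA, 0.5% salmon testes DNA and 0.03% Triton X-100. Bound protein was detected with Alexa488 anti-GST antibody and scanned at 488 nm. Binding intensity is the highest Masliner-normalised natural-log median intensity across replicate spots of either probe orientation.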
row,Sequence,gcPBM binding intensity (ln)
1,AAGAATTATATTAATAGTACATATATATTAATTTAT [XGTACX_site5713],9.08
2,TTATTAACCTAAATTAGTACATATAATATAAAAAAT [XGTACX_site8661],9.18
3,AATAGAGTTGAATGCACACATACAAATTTTTAGTTT [CACACA_site3564],9.33
4,TGTATCCACATATGTACACACATATATCTGTATATG [CACACA_site5668],9.51
5,TATAGAAGCATTCACACACACACATACATACACATA [CACACA_site1466],10.2
6,GCCTATATGTTTAGTTGTACTCCTAATATTATTTGT [XGTACX_site6060],9.75
7,CACGCACGCACATACACACACATACACATATAAATA [CACACA_site6907],9.95
8,AAATATATTATAAATTGTACGTTTATATATATTATT [XGTACX_site5110],9.35
9,AAAAAAAAAAGACACACACACACAAATACATACACA [CACACA_site6472],10.1
10,AATGCTATCATTAATGCACACATTTAAACTTAATAT [CACACA_site5878],9.36
11,TATATAAATAAACACACACACACCTTATAATTATTA [CACACA_site9345],9.93
12,AAAAAAAAAAAAAACACACACACAATAGTATATAAA [CACACA_site957],9.94
13,CACAAATATATACATACACACATATATACACATATA [CACACA_site8024],9.86
14,AAATTATAAATACCTACACACTTATCAAAATAAATT [CACACA_site5280],9.56
15,GCTCAATTTTTGGGTACACACAAATGTATAAGAATA [CACACA_site7178],9.22
16,CAAAAAAACAAACACACACACACACCCATATATATA [CACACA_site3653],10.2
17,AGAATAAAAAGGAACACACACACACCCATATATATA [CACACA_site3590],10.1
18,TGTTTCTTATTTTTTTCACACACTAAACATTTCAAA [CACACA_site2218],9.62
19,ATCGTAGTATAATATGAACACACACCCACCCACAAA [CACACA_site8616],10.2
20,CACAAAAATAAACACACACACATATATATATATATA [CACACA_site4704],9.75
21,AAATTTGGCAGACACACACACACACGCACACGCACA [CACACA_site6423],10.3
22,TATAGTGATATATACACACACTTGTCTTGTAAAAAT [CACACA_site6594],9.53
23,TATCCATATTTGTTCACACACACACCCATTTATATA [CACACA_site3571],10.2
24,ATATTATTTTAAAGTACACACATATATTGATATATA [CACACA_site7153],9.39

row,Sequence,gcPBM binding intensity (ln)
1,TGTAATAAATAGTACACACACACATATATATATATT [CACACA_site1388],9.94
2,TGATAATAAGCATACACACACACACCCAAAAAAAAA [CACACA_site721],10.2
3,TATACATAGAAACACACACACATAAATAAATATATA [CACACA_site1342],10.1
4,TATGTGCACCCATATACACACACAAATACAATGATA [CACACA_site8295],9.81
5,ATTTATGAAAAATGTACACACATCAAATGCTTATAT [CACACA_site4068],9.42
6,TACATATTTTTCTTTTCACACATGGAAAAAAAAGGT [CACACA_site5146],9.11
7,CGTGAATATATGATATGTACTTATAAAAATTTGTGC [XGTACX_site5480],9.26
8,AAGAATATTTTTTTCTGTACATATAATTTATATACG [XGTACX_site5801],9.13
9,CGCACACGCAGACACACACACACATATAAATAAATA [CACACA_site7101],9.86
10,TAGATATATAGACACACACACATTAATACCTATATT [CACACA_site7605],10.1
11,AGTATAAATATATTATGTACATATATATTATACTTA [XGTACX_site2623],9.09
12,CACAAAAATAAATATAAACACACAATAAATAAATAA [CACACA_site8197],9.75
13,AACTTGTATTTATACACACACACACTGTCTTTTTTT [CACACA_site7009],10.3
14,AATAAAAAAAAAAAAAAAAAAAAAAAGACACTAAAA [CACACA_negctrl_site1075],9.33
15,ATAAAAAAAAGAAAAACACACACATATATATATATA [CACACA_site8243],9.61
16,ATTTTCTTTTCCATAGTGCAATATAATTATCCATCA [GTGCAC_site9547],9.29
17,TTTTTTATTTTTTACATATTTAGCTCATATTTATAT [GTGCAC_negctrl_site491],9.44
18,AAAAATCATTTAAGAACACACAAATATTTCCATTAA [CACACA_site1488],9.35
19,AATTCATTATATATACGTACATATTTCTGTATAAAA [XGTACX_site6371],9.24
20,CACGCATATATACATACATGCATATATACATCCATG [TGCATGCA_site667],9.27
21,TATTTTAATCGTAAGTGTACTCTTTTAAGTATATGT [XGTACX_site8591],9.2
22,CAGAAATAGAGATACACACACACATATATTTATGTA [CACACA_site3968],10.2
23,AATACAATTTTTAACACACACACAATAATACAGATA [CACACA_site4823],10.2
24,AATATAAGCAAATACACACACACATATATATATATA [CACACA_site3805],10

row,Sequence,gcPBM binding intensity (ln)
1,AAGCACAAAAAATACACACACAAAAAATAAAAAAAG [CACACA_site1840],10.1
2,TTCTTCAAGGAAAACACATGCGCATTTTCACCAATT [TGCATGCA_site11],9.15
3,TAAAAGAAATAATATACACACATATATAAAAATAAA [CACACA_site1329],9.6
4,TTTATATTATTTTAAACATGCACAAGTATAATTTAT [TGCATGCA_site233],8.97
5,TTTTTTTTTGTTTACACACACAAAATATTATATGTA [CACACA_site2470],9.66
6,AAAAATTTGGCATACACACACACACCCACACCCACA [CACACA_site587],10.2
7,CACAGACACGGACACACACACACACCGATATATATA [CACACA_site4353],10.3
8,TTATAATCAATGAATACACACATATATTTAATTAAT [CACACA_site3613],9.47
9,AAAAAATTAAAAATCACACATAAATATATATAAAAA [CACACA_site4192],9.48
10,TATGGTAACATATGCTGTACAATATAATATGTTTAA [XGTACX_site1601],9.11
11,AATATAAAAATGTTTACACACACACGGAAATATATT [CACACA_site7226],10.1
12,ACTTGTAAGAAACACACACACACACCGATATATATA [CACACA_site4594],10.4
13,TTATATTAATTTTGTTGTACTATTTGTGCATTAAAT [XGTACX_site4790],9.21
14,ATTATTAAGTTTCACAAGAACATTGTTAACAATTTT [CACACA_negctrl_site1128],9
15,GAAAAGAAAAATAAACGTACATAAATATTAACATTA [XGTACX_site8213],9.2
16,CATATACGCAAACACACACACATATATATATATATA [CACACA_site501],10
17,AACGCACGAGGACACACACACATATTTATATTTATA [CACACA_site6608],9.87
18,CTTAAAGGGAAAAATACACACATATAAATATTATGT [CACACA_site2225],9.47
19,GTAATTTTATATGGTTGTACATATATATATATATAT [XGTACX_site6659],9.32
20,TACAATGAAAAAATAACATGCAATTATATTTCTCTT [TGCATGCA_site833],9.17
21,AAGTGTCAAAGTTACACACACAAACTTGTCATTTTT [CACACA_site837],9.75
22,TAAATTTATAGACACACACACATATAAATAAATATA [CACACA_site6530],10
23,AAAAAAAAAAAAAAAAGGGGGGGAGGGATTGAAAAA [CACACA_negctrl_site193],10
24,GCAAATCTTATATGAAGTACATATCTTATAAATAAA [XGTACX_site6903],8.96

row,Sequence,gcPBM binding intensity (ln)
1,AAATAGATAAACTAAACACACAAAAAAAAAAAAAAT [CACACA_site1179],9.84
2,AAAAAACAAAAACACACACACACATATATATATATA [CACACA_site3654],10.2
3,AACTTGTATATATACACACACACACTATCTTTTTTT [CACACA_site8601],10.2
4,TAACAAAATGTAAATAAACACACATATATATATATA [CACACA_site8352],9.37
5,ATATAAATATTAATTACACACAAAAAAAAAAAAAAA [CACACA_site6671],9.35
6,GAAATACCGGAAAGCAAACACACATTTTAAAACCAT [CACACA_site3861],9.68
7,AAAAAAATAATCATCACACACGGAGAATGTCCAATA [CACACA_site5305],9.6
8,GCAACAAAAAATCAGACATGCATTTTAAAATGAATA [TGCATGCA_site846],9.14
9,AATATAAAAAATAATACACACACATGGCGACAAAAT [CACACA_site8765],10.2
10,AACATATACACGAACACACACACATATAAATAAATA [CACACA_site6380],9.96
11,AAAAAAATTCTTGGCGCACACACTTTAAAAATTAAA [CACACA_site597],9.24
12,TAGATACAGAAACACACACACACATACATATATACA [CACACA_site3437],10.2
13,CACAGATAAATTAACACACACACACGGATATTTATA [CACACA_site7788],10.2
14,TATAGATACAGATACACACACACACCGACATATATA [CACACA_site5832],10.2
15,AAAAAAAAAGATCACACACACATAAATATAAACAAA [CACACA_site5285],10.2
16,ATACTAAATGAACACACACACATATATATATATAAT [CACACA_site4232],10.1
17,TGTTTAACATTTATATGTACATATATTCACATATTA [XGTACX_site342],9.29
18,AATCTAATATAATGCACACATAAAAAAAAATCAAAC [CACACA_site3633],9.8
19,GTGTTTTTATGTGAATGTACATATTTACTATCACAC [XGTACX_site2388],9.56
20,ATTATGCACCAACACACACACACACTCCTAAAAAAT [CACACA_site8822],10.3
21,TCATATATTTATGTATGTACATATATATATAGATTA [XGTACX_site380],9.01
